High-throughput results deposited in PubChem by National Center for Advancing Translational Sciences (NCATS).
Pf Dd2 inh: Plasmodium falciparum Dd2 growth inhibition | P. falciparum Dd2 growth, SYBR Green, 72 h | Potency, µM (titrated, usually from 28.9 µM), hits mostly inhibitors | hit rate 4.3% among 120,000 | AID 1347417; active = well fitted inhibition curve with a large enough effect; note: nearly all actives have a fitted effect of over 65% in size
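Readout: SYBR Green fluorescence, 485 nm excitation, 535 nm emission, after ~16 h lysis at 37C. Before that, Dd2-infected red cells (2.5% hematocrit) grew 72 h with compound, 29 uM top final concentration.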
A number is an active result; - = inactive; [ ] = remark or other dose. The full list was thinned out, with hits kept by preference.

SMILES	Pf Dd2 inh
COc1ccc(CNC(=O)c2ccc(NC(=O)N3CCCCc4ccccc43)cc2)cc1	-
O=C(c1ccc(C(F)(F)F)cc1)N1CCC2(C1)C(=NC1CCCCC1)NC(=O)N2c1cc(F)cc(F)c1 (stereo unspecified)	8.9µM
CC(C)c1ccc(N2C(=O)CSC23C(=O)N(Cc2ccccc2)c2ccccc23)cc1 (stereo unspecified)	-
COc1cccc(CN2CCc3c(cc(C(=O)N4CCN(CC(C)C)CC4)n3C)C2)c1	6.3µM
CCN(CC)S(=O)(=O)c1ccc2oc(C(=O)N(C)Cc3ccccc3)c(C)c2c1	-
CCn1c2c(c(=O)n1Cc1ccccc1)CCN(C(=O)c1cn[nH]c1)C2	-
Cc1cccc(N2CCN(c3ncnc4onc(C)c34)CC2)c1C	-
Oc1cccc(CN2CCCC23CCN(c2ccc(C(F)(F)F)cn2)CC3)c1	4.5µM
CCN(CCCNC(=O)c1cc2c(=O)n(CC)c3ccccc3c2s1)c1ccccc1	-
COc1ccc(Cl)cc1C(=O)NCC(c1ccc(N(C)C)cc1)N1CCOCC1 (stereo unspecified)	-[5.79 µM]
CCn1nccc1C(=O)NCCc1ncc(C)n1C1CC1	-
CCN1CCN(C(c2ccccc2Cl)c2c(O)cc(C)n(Cc3ccco3)c2=O)CC1 (stereo unspecified)	-
COCCC(=O)N[C@@H]1CN(Cc2ccccc2)C[C@H]1CO	-
O=C(O)Cn1c(-c2cccs2)cc2cc(Cl)ccc21	-
COCCNC(=O)CN1CN(c2ccccc2)C2(CCN(C(=O)C3CCCCC3)CC2)C1=O	-
O=C(CCc1cccnc1)N1CC[C@@H](c2ccc3ccccc3c2)[C@H](O)C1	-
COc1ccc(C(=O)NC(c2ccccc2Cl)c2cc(Cl)c3cccnc3c2O)cc1 (stereo unspecified)	3.5µM
CCCN1CCN(C(=O)c2ccnc(C(C)C)n2)[C@H]2CS(=O)(=O)C[C@H]21	-
Cc1ccc(-c2noc(CCCc3nc(-c4cccnc4)no3)n2)nn1	-
CN1CCC2(CCC1=O)CN(C(=O)Cn1ncnn1)CCN2C (stereo unspecified)	-
O=C1NC(C(=O)N2CCN(Cc3ccc(F)cc3F)CC2)Cn2cccc21 (stereo unspecified)	-
CC(C)c1nc2c(c(-c3ccc(O)cc3)n1)CN(Cc1cccnc1)CC2	-
O=C1NCCOCCCN(C(=O)C2CC2)[C@H]2CCCC[C@@H]12	-
O=C1CCCN1CCCN1C(=O)[C@H]2CN(Cc3cccc(Cl)c3F)C[C@H]2C1=O	-
CCOc1ccc(C(=O)Nc2ccc3ncnc(N4CCCCC4)c3c2)cc1	-
SMILES	Pf Dd2 inh
O=C(CC(c1ccccc1)c1ccccc1Cl)N(Cc1cccnc1)C1CC1 (stereo unspecified)	12.6µM
COc1cccc(Nc2sc(C(=O)c3ccc(F)cc3)c(N)c2C(=O)NCc2ccc(Cl)cc2)c1	-
CN1CCCC1c1nc(C2CN(C(=O)c3ccco3)C2)no1 (stereo unspecified)	-
Cn1c(=O)c2c(c3ccccc31)OC(=O)CC2c1cccc(Cl)c1 (stereo unspecified)	-
CCC(=O)N1CCc2nc(N3CCN(Cc4cccnc4)CC3)sc2C1	-
CCOc1ccc(Nc2c(S(=O)(=O)c3ccc(C)cc3)cnc3ccc(OC)cc23)cc1	-
CCN(C1CCOCC1)C1CN(C(=O)c2ccoc2)C1	-
COc1ccc(N2C(=O)C3(CCCCC3)C2C(=O)O)cc1 (stereo unspecified)	-
COc1ccc(-c2ccc3c(n2)c(=O)ncn3CC2CC2)cc1OC	-
CNC(=O)[C@@H](c1ccc(Cl)cc1)N1CCC[C@H]1C(=O)N1CCC1	-
COC(=O)c1ccc2nc(C[C@@H]3C[C@@H](C(C)C)[C@H](CNC(=O)CCCC(=O)O)C=C3C)[nH]c2c1	-
CCOc1cccc(CNC(=O)CN2CC3CC(C2)[C@H]2CCCC(=O)N2C3)c1 (stereo partly specified)	-
O=C(NCC(c1cccnc1)N1CCN(Cc2ccccc2)CC1)C(=O)Nc1ccc(Cl)cc1 (stereo unspecified)	14µM
Cc1ccc(-c2noc([C@@H]3Cc4nc[nH]c4CN3CC3CCCCC3)n2)cc1	-
CC(C)c1noc(-c2ccn3c(CNC(=O)Cc4ccccc4Cl)nnc3c2)n1	5.01µM
CC(=O)Nc1ccc([C@@H](O)[C@H]2COCC(=O)N2CC(C)C)cc1	-
O=C1NCCCCCN(C(=O)c2ccc3ccccc3n2)[C@H]2CCC[C@@H]12	-
CC1CCCN(Cc2c(O)ccc3c(=O)c(-c4ccccc4Cl)c(C(F)(F)F)oc23)C1 (stereo unspecified)	0.89µM
COc1ccc(NC(=O)N2CC(C(=O)N(C)C)C3(CCOCC3)C2)c(C)c1 (stereo unspecified)	-
CO[C@@]1(C)C[C@@H](O)C12CCN(C(=O)CSc1ccccc1C)CC2	-
COc1ccc2cc(CN3CCCC(C#N)C3)c(-c3cccs3)nc2c1 (stereo unspecified)	-
CCOC(=O)C[C@@H]1C[C@@H](C(C)C)[C@H](CNC(=O)c2ccc(F)cc2)C=C1C	11µM
CCc1cc(N2CCOCC(O)(CN3CCCC3)C2)nc(N2CCCC2)n1 (stereo unspecified)	5.6µM
CN(C)C(=O)N1CCC2(CC1)CN(C(=O)CCc1c[nH]c3ccccc13)Cc1ccccc1O2	5µM
Cc1ccccc1-c1[nH]nc2ncc(-c3ccc(F)cc3)nc12	-
SMILES	Pf Dd2 inh
O=C1NC(C(=O)N2CCc3ccccc3C2)Cn2cccc21 (stereo unspecified)	-
COc1ccc(N2CCN(C3CCCN(Cc4cc(=O)[nH]c(=O)[nH]4)C3)CC2)cc1 (stereo unspecified)	-
CC(=O)Nc1cccc(-c2nc(-c3c(C)noc3C)cc3cc(CO)oc23)c1	-
Cc1cccc(CC(=O)N2CCCC(CN3CCCC3)CC2)c1 (stereo unspecified)	-
CN(C)c1cccc(C(=O)N2CCC(n3cc(-c4nc(-c5ccccc5)no4)nn3)C2)c1 (stereo unspecified)	-
COc1ccc(-c2cc3nc(C)c(CCC(=O)N4CCN(c5ccc(F)cc5)CC4)c(C)n3n2)c(OC)c1	10µM
CCN1CCC2(Cc3ccccc3CN(C(=O)Cc3ccccc3)C2)C1 (stereo unspecified)	11µM
N#Cc1cccc(CN2Cc3[nH]cnc3C[C@H]2c2nc(-c3ccccc3)no2)c1	-
Cc1cccc(C)c1NC(=O)CN1C(=O)NC2(CCCCC2)C1=O	-
COc1ccc(-c2nnc([C@H]3CCN(CC4CCCCC4)C3)o2)cc1	-
CN(C)c1ccc(C(=O)NC2CCN(c3cc(-c4cccs4)[nH]n3)C2)cc1 (stereo unspecified)	-
CCOC(=O)c1ccc(N2C(=O)c3n[nH]c(-c4cccs4)c3C2c2ccc(C(C)C)cc2)cc1 (stereo unspecified)	-
Cc1cn2nc(C(=O)NCc3ccc(C(C)C)cc3)cc2c(=O)[nH]1	-
O=C1NC(=NC2CCCC2)C2(CCCN(CC3CCCCC3)C2)N1c1cc(F)cc(F)c1 (stereo unspecified)	4.5µM
Cn1cc(-c2cc(=O)c3ccnc(NC4CCOCC4)c3o2)cn1	-
COc1cccc(-c2cc(-c3c(C)noc3C)c3cncn3c2)c1OC	-
CC(c1cccs1)N(C)C(=O)c1ccc(C(F)(F)F)cc1 (stereo unspecified)	-
COCCNC(=O)NC[C@H]1O[C@@H]2C[C@@H](CC(=O)N3CCC(F)(F)C3)O[C@@H]2[C@@H]1O	-
CN(CC1CCOCC1)C(=O)Nc1ccccc1Br	-
COc1ccc(C2(C(=O)N3CCC(Oc4ccc(-c5noc(C)n5)cc4)C3)CC2)cc1 (stereo unspecified)	-[5.79 µM]
COc1cccc(-c2ccc3c(N)c(C(=O)Nc4ccc(Cl)cc4F)sc3n2)c1	-
CC[C@H]1CN(C(=O)Nc2cccc(C(F)(F)F)c2)CC[C@H]1CC(=O)NCc1ccc(OC)c(OC)c1	-
